Bioassay records: PubChem, National Center for Advancing Translational Sciences (NCATS)
CtBP-E1A inh = inhibitors of CtBP/E1A interaction; AlphaScreen GST-E1A/His-CtBP binding, 1536-well; hits give low values; activity change, % (no concentration beside the values); 340,000 tested, 0.49% active; in the data active = activity change below about -65%; inconclusive = mostly about -30% to -63%
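GST-E1A and His-tagged CtBP (125 nM each as 5X stock) were preincubated with pin-transferred compound for 2 h at 37 °C in the dark, then glutathione donor and nickel acceptor beads were added for 1 h before AlphaScreen reading.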
Six1-Eya2 inh = blocks human Six1 binding to Eya2; Q15475+O00167; AlphaScreen GST-Six1/His-Eya2 binding, biochemical; hits give low values; activity change, % (no concentration beside the values); 360,000 tested, 0.56% active; AID 651725; in the data active = activity change below about -65%; inconclusive = mostly about -30% to -63%
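GST-Six1 + His-Eya2 (5X stock: 250/500 nM); Tris pH 8.0, 300 mM NaCl, 0.05% BSA, 0.02% Tween 20; GSH donor/Ni acceptor beads; 1 h 37 °C dark; AlphaScreen readout.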
TDP1 block = blocks human tyrosyl-DNA phosphodiesterase 1; Q9NUW8; recombinant TDP1, AlphaScreen DNA substrate cleavage; Potency, µM (highest dose often 130 µM), inactives show at the top dose activity change, negative = inhibition, usual class: inhibitors; 350,000 tested, 0.28% active; AID 485290; also: potency is read from the fitted curve at half-maximal effect; nearly all actives have a fitted effect of over 40% in size
Target sequence (Q9NUW8 whole entry, looked up): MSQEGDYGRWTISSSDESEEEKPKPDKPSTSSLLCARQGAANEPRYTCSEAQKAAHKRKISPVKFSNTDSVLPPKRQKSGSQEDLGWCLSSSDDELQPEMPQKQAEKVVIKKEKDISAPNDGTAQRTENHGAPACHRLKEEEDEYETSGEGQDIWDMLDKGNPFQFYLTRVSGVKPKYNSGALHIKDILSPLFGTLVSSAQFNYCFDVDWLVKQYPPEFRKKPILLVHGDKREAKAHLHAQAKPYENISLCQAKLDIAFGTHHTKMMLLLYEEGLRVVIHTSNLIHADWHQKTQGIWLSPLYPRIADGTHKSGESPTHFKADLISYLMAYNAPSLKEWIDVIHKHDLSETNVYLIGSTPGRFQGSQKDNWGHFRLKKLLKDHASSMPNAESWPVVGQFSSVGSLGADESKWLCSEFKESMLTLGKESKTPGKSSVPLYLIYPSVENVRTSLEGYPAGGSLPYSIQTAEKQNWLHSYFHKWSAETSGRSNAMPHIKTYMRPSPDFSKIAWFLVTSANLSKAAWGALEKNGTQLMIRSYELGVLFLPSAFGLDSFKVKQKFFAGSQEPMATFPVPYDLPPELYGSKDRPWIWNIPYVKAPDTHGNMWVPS
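Here, a 5' biotin and 3' phosphotyrosine-FITC DNA oligonucleotide reports Tdp1 activity: intact substrate bridges AlphaScreen beads, while cleavage leaves a 3' phosphate and drops signal. All incubations at room temperature.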
DT40 TDP1 CPT = DT40-hTDP1 cell growth loss with CPT. chicken DT40 Tdp1-/-;hTDP1 cells + 20 nM CPT, ATP luminescence, 48 h. Potency, µM (highest dose often 46.2 µM), without a hit: at the highest dose activity change, negative = growth inhibition, most hits filed as inhibitors. 420,000 tested, 12% active. AID 686979; also: potency is read from the fitted curve at half-maximal effect; nearly all actives have a fitted effect of over 55% in size
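Chicken DT40 Tdp1-/- cells stably complemented with human TDP1 were seeded at 400 cells/well in medium containing 20 nM camptothecin, exposed to pin-transferred compounds, and grown at 37 °C for at least 48 hr. Viability was read as ATP luminescence.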
IL1B secr inh = inhibitors of inflammasome signaling (IL-1 beta secretion); THP-1 LPS/ATP IL-1B secretion, AlphaLISA, 16 h; hits give low values; activity change, % at 57.5 µM; 360,000 tested, 4.7% active; in the data active = activity change below about -50%; inconclusive = mostly about -30% to -49%
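THP-1 cells pretreated 1 hr with compounds (up to 57.5 uM final), then stimulated with LPS (250 ng/mL final) plus ATP (1.25 mM final); secreted IL-1B measured by AlphaLISA after 16 hr, decreased signal indicating inhibition.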
TDP1 cell noCPT = qHTS for Inhibitors of human tyrosyl-DNA phosphodiesterase 1 (TDP1): qHTS in cells in absence of CPT | Potency, µM (highest dose often 46.2 µM), without a hit: at the highest dose activity change, negative = growth inhibition, actives largely listed as inhibitors | DT40 Tdp1-/- hTDP1 cells, no CPT, ATP luminescence, 48 h | 420,000 tested, 15% active | AID 686978, 2013; also: potency is read from the fitted curve at half-maximal effect; nearly all actives have a fitted effect of over 55% in size
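Growth of hTDP1-complemented DT40 Tdp1-knockout cells is measured by ATP luminescence after at least 48 hr compound exposure at 37 °C, with DMSO substituting for the 20 nM CPT used in the parallel screen.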
Active calls of the source: *; i = inactive; ? = inconclusive; · = no result shown; ! = a repeat was not active; [ ] = dose if it differs, or a comment. Only some compounds are listed: those with a hit (about 18% of all), similar ones and a draw of the others. Unless noted, calls follow the shape of the dose curve; as a rule, active = well fitted curve in the direction sought with a large enough effect; inconclusive = small, poorly fitted or top-dose-only effect, or another doubt; inactive = no such curve, though single readings can be large; an effect the other way counts as inactive or inconclusive. % is scaled to controls: 0 for no effect and ±100 for the full control effect.

SMILES | CtBP-E1A inh | Six1-Eya2 inh | TDP1 block | DT40 TDP1 CPT | IL1B secr inh | TDP1 cell noCPT
Nc1ncc([N+](=O)[O-])c(Oc2ccccc2F)n1 | 3.5 | 1.5 | 2.7% | -8.8% | 6.1 | -7.2%
O=C(CCSCCC(=O)NN=Cc1ccccc1O)NN=Cc1ccccc1O | ? | -29.2 | · | -24.3% | 29.0 | -23.7%
Cc1ccccc1OCc1nnc(SC(C)C(=O)O)n1-c1ccccc1 (stereo not drawn) | 5.3 | -2.3 | · | -11.1% | -8.1 | 4.6%
Cc1cccc(C)c1NC(=S)NCCSc1ccc(Cl)cc1 | -1.1 | 4.8 | 5.3% | ? | -72.1* | ?
Cc1cc(CNC(=O)[C@H](C)[C@H]2C[C@]2(C)[C@H](NC(=O)OCc2ccccc2)c2ccccc2)nn1C | · | · | 8.1% | · | · | ·
CCOC(=O)COc1cc(N)c(Cl)cc1Cl | -4.1 | -2.1 | 1.6% | -0.8% | -53.4* | -4.9%
CCOC(=O)[C@H]1[C@H]2COc3ccc(Br)cc3[C@@H]2N2C(=O)CN(Cc3ccccc3)C(=O)[C@@]12C | -1.2 | -0.3 | -0.1% | ? | -25.7 | 25.9µM*
CCCC/C=C1/CCC(CN(C)C)C1=O (stereo not drawn) | ? | 2.0 | · | 2.06µM* | -27.8 | 2.31µM*
CCOC(=O)/C=c1\s/c(=C\c2ccc(C#N)cc2)c(=O)n1CC(=O)NCc1ccco1 | 2.1 | 0.9 | 2.6% | 17.9% | 0.0 | -12.5%
CN(CC(=O)Nc1cccc(F)c1)C(=O)COc1ccc2c(c1)CCC2 | · | -3.5 | 1.5% | ? | -29.3 | ?
Cn1c(=O)c(C(=O)CSc2nnc(Nc3ccccc3)s2)c(N)n(Cc2ccccc2)c1=O | -0.8 | 5.6 | 6.8% | -20.1% | 14.4 | -13.5%
Cc1ccccc1NC(=O)Nc1nc(C(N)c2ccccc2)cs1 (stereo not drawn) | ? | -27.3 | · | ? | ? | ?
O=C(Nc1cccc(C(F)(F)F)c1)C1Cc2c(-c3ccccc3Oc3ccccc3)ccnc2O1 (stereo not drawn) | -7.6 | -9.1 | · | 23.1µM* | -23.2 | 16.4µM*
O=C(Nc1cc(-c2ccccc2)[nH]n1)c1ccccc1 | -11.3 | -6.1 | · | -2.6% | -54.0* | ?
O=C(/C=C/c1ccccc1)NC1CCCc2ccccc21 (stereo not drawn) | · | · | 1.2% | · | · | ·
S=C(NCc1ccccn1)Nc1ccc(Br)cc1Cl | 0.0 | -8.1 | 2.6% | 1.8% | -20.8 | -9.3%
O=C(Nc1cc(Sc2nc3ccccc3s2)cc([N+](=O)[O-])c1)c1ccccc1 | -12.6 | -18.3 | 2.7% | ? | 19.2 | 16.4µM*
CCN(Cc1ccccc1)S(=O)(=O)c1cc(C(=O)c2c(N)n(C)c(=O)n(C)c2=O)ccc1OC | · | 0.1 | 0.0% | ? | -1.6 | 29.1µM*
Cc1ccc(NCC(=O)N/N=C/c2ccc(C(=O)O)cc2)cc1 | 2.4 | 1.0 | · | 1.5% | 7.7 | 26.0%
Cc1ccccc1S(=O)(=O)N1C[C@H]2CON(C)[C@H]2C[C@H]1c1cccc(-c2ccc(C#N)cc2)c1 | -4.2 | -9.6 | · | 20.6µM* | -11.5 | ?
CC(=O)N(C)Cc1ccc(C(=O)CSc2nnc(C3CC3)n2C2CC2)cc1 | -14.4 | 8.1 | -0.7%[56.1 µM] | 0.3% | 15.2 | -20.3%
COc1ccc(C(=O)NCc2nnc(SCC(=O)Nc3cc(Cl)ccc3OC)o2)cc1 | · | -8.3 | 2.3% | -4.9% | -4.0 | -12.1%
CCCn1cnc2c(SCc3ccc(Cl)cc3)nc(N)nc21 | -4.9 | -2.2 | · | ? | -63.3* | ?
CC(=O)c1ccc(OCC(O)CN2CCN(c3ccc(F)cc3)CC2)cc1 (stereo not drawn) | 1.0 | 6.8 | · | ? | -0.9 | 23.1µM*
NC(=O)c1nsc(C(=O)N(c2ccccc2)C(C(=O)NCc2ccc(F)cc2)c2ccc(O)cc2)c1N (stereo not drawn) | 2.8 | 1.7 | 0.0% | 20.6µM* | -18.9 | 18.4µM*
SMILES | CtBP-E1A inh | Six1-Eya2 inh | TDP1 block | DT40 TDP1 CPT | IL1B secr inh | TDP1 cell noCPT
CN(C)c1ccc(C2Nc3cccc4cccc(c34)N2)cc1 | -7.1 | 0.4 | · | ? | 9.7 | 23.1µM*
COc1cccc(CNC(=O)CSc2c3c(nc4ccc(Cl)cc24)CCCC3)c1OC | · | · | 0.0% | 7.31µM* | · | 9.2µM*
C=C(C)C(=O)Nc1cccc(C2=NOC3(C2)C[C@@H](C(N)=O)N(C(=O)[C@H]2CCC(=O)N2)C3)c1 (stereo partly drawn) | 2.1 | -16.9 | -5.9% | 1.9% | 14.3 | 4.4%
CCOc1cc(/C=C2\CCCC(C(=O)C(F)(F)F)=C2O)ccc1O | 0.0 | 0.0 | 5.1% | 23.1µM* | ? | 23.1µM*
O=C(O)CCN1/C(=C/C=Nc2ccccc2)Oc2ccccc21 | 14.2 | 5.3 | -6.2% | -2.1% | 1.6 | -2.7%
CCC/C=C/c1ccc(CN2C(C(C)C)C(=O)N(Cc3cn(CCC4OCCCO4)nn3)CCS2(=O)=O)cc1 (stereo not drawn) | ? | -4.6 | · | ? | ? | ?
COc1ccc(NC(=O)CCS(=O)(=O)c2ccccc2Cl)cc1S(=O)(=O)Nc1ccc(Cl)cc1 | · | -1.5 | 4.8% | ? | -13.6 | 16.4µM*
COC(=O)[C@]1(C)N[C@H](CN(C)C(=O)c2ccc(F)cc2)[C@@H]2C(=O)N(C)C(=O)[C@@H]21 | -22.1 | 3.6 | 1.2% | -2.3% | 22.4 | 3.2%
CCOc1ccc(CCNc2nc3ccccc3n3c(C)nnc23)cc1OCC | · | 6.6 | 5.2% | -17.8% | 26.1 | ?
CC(=O)Nc1ccc(N/C=C/C(=O)C(C)(C)C)cc1 | 10.3 | -1.5 | 4.5% | -14.6% | 34.8 | -5.6%
Cc1cccc(N2CCN(C(=O)C3CCCN(C(=O)c4cc5sccc5n4C)C3)CC2)c1C (stereo not drawn) | · | · | 6.8% | 23.1µM* | · | 23.1µM*
C[C@]12C=CC(=O)C=C1CC[C@@H]1C2C(O)C[C@@]2(C)C1CC[C@]2(O)C(=O)COC(=O)CCC(=O)NC(CC(=O)O)C(=O)O (stereo partly drawn) | · | 3.7 | · | -12.6% | ? | ?
CC1(C(=O)NCc2cccs2)CCN1C(=O)Cc1cccc2ccccc12 (stereo not drawn) | 2.4 | 0.6 | · | 29.1µM* | -4.4 | 16.4µM*
Clc1cccc(C2Nc3cccc4cccc(c34)N2)c1 | -2.5 | 1.7 | 8.7% | 5.17µM* | -23.3 | 10.3µM*
Cc1cccc(N=C2CSC(=O)N2)c1 | 3.4 | 7.2 | 4.7% | -6.3% | 19.4 | -1.7%
COc1ccc(NC(=O)c2oc3ccccc3c2C)cn1 | -1.0 | 2.3 | 7.3% | ? | 33.6 | -11.7%
COc1cc(OC)cc(-c2c(-c3ccc(F)cc3)c3cc(-c4ccc(SC)cc4)ccc3n2C)c1 | 0.6 | 0.6 | 0.5% | ? | 0.0 | ?
CCOc1ccc2[nH]c3nc(SCC(=O)OC(C)C)nnc3c2c1 | -14.8 | -5.7 | -0.4% | -9.3% | 2.1 | 0.6%
